The nature of assay [1]: agonists of human NTR1, primary screen, imaging, U2OS cells, beta-arrestin-GFP, high content (AID 493036).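 As to activation: 0% = DMSO without peptide and 100% = 100 nM NTR1 peptide.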 Particulars: NTR1-U2OS beta-arrestin-GFP spot imaging, agonist mode; measured here: cell count, cytotoxicity flag; at 20 µM.
Assay [2] deals with Neurotensin receptor type 1 (Homo sapiens) (UniProt P30989). The description is as above. As to conditions: NTR1-U2OS beta-arrestin-GFP spot imaging, agonist mode; at 20 µM; stronger effect = higher value.
Neurotensin receptor type 1 (Homo sapiens), sequence (P30989 whole entry, looked up): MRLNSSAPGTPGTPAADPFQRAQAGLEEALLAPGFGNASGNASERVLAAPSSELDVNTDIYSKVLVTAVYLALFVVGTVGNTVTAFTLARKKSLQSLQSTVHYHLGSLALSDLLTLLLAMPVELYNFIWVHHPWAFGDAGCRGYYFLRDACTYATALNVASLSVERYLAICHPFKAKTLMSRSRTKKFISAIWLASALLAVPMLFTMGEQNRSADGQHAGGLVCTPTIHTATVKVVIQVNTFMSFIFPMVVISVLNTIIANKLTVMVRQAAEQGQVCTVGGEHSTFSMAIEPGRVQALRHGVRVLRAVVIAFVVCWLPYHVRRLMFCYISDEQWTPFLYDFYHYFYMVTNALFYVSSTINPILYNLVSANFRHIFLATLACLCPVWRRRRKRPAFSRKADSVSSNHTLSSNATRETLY

Results on 41 compounds are retold here after PubChem BioAssay AID493036 (Sanford-Burnham Center for Chemical Genomics, 2011).

Structures are written as SMILES. Among all 330,000 compounds or so, about 560 (0.17%) were called active. This is one part of a sample in which actives are shown more often than they occur.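 The calls were made as follows: active = activation at or above 40% of the spot to cytoplasm intensity ratio, with at least 20 cells analyzed; inconclusive = wells under 20 cells, flagged as cytotoxic or low count; inactive = the rest.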

For the compound `Cc1ccc(-n2c(SCC(=O)NCc3ccc4c(c3)OCO4)nnc2-c2cccnc2)c(C)c1`, the cell count in assay [1] is 50 cells. In addition, the activation in assay [2] was -0.8% (inactive).

For `CC(C)Cn1c(N)c(C(=O)NCc2cccs2)c2nc3ccccc3nc21`, in assay [1], the cell count was found to be 78 cells. In addition, the activation in assay [2] is 41.7% (active).

In the case of `CC1=NNC(=O)C1CCC(=O)N/N=C\c1cccc(Cl)c1` (configuration not stated), the cell count in assay [1] is 94 cells. For the same compound, the activation in assay [2] is -1% (inactive).

`CN1CCN(c2nc(Nc3ccc(O)cc3)nc3ccccc23)CC1` displayed a cell count in assay [1] of 47 cells. Besides, in assay [2], the activation is 0.5% (inactive).

In assay [1], `CN1/C(=C\C(=O)c2oc3ccccc3c2N)C(C)(C)c2ccccc21` yielded a cell count of 52 cells. The activation in assay [2] is 45.5% (active).

In the case of `N#Cc1ncc(C(F)(F)F)cc1Oc1cccnc1`, in assay [1], the cell count worked out at 41 cells. In addition, the activation in assay [2] is -0.5% (inactive).

As for `COc1ccc(CC(NC(C)=O)C(=O)N2CCN(C(=O)Nc3cccc(Cl)c3)CC2)cc1OC` (configuration not stated), the cell count in assay [1] was determined as 63 cells. The activation in assay [2] was -0.5% (inactive).

On to `O=C(c1cc(Cl)cc(Cl)c1)N1CCC(=O)N(C(COCc2ccccc2)Cc2ccccc2)CC1` (configuration not stated), for which the cell count in assay [1] came to 76 cells. Moreover, the activation in assay [2] was 8.8% (inactive).

In assay [1], `CCOc1c(N2CCCCC2)c(=O)c1=O` showed a cell count of 32 cells. Also, the activation in assay [2] is 2.2% (inactive).

In the case of `Nc1nc(NCC2CCCO2)nc(Nc2ccccc2F)c1[N+](=O)[O-]` (configuration not stated), the cell count in assay [1] turned out to be 40 cells. In addition, the activation in assay [2] was 0.5% (inactive).

`N#CCSc1nc2c(c(=O)n1Cc1ccccc1)C1(CCCC1)Cc1ccccc1-2`: the cell count in assay [1] was found to be 47 cells. For the same compound, in assay [2], the activation was 3.2% (inactive).

With `N#CC1(NC(=O)COc2ccc3oc4ccccc4c3c2)CCCCC1`, in assay [1], the cell count was 33 cells. In assay [2], the activation was 0.8% (inactive).

In assay [1], `O=C(CCC1CCN(C(=O)c2cccc(Cl)c2F)CC1)Nc1ccccc1` showed a cell count of 63 cells. The activation in assay [2] is 0.6% (inactive).

In assay [1], `Cc1ccccc1OCc1nnc(SCC(=O)N2c3ccccc3Sc3ccc(Cl)cc32)o1` yielded a cell count of 65 cells. The activation in assay [2] is 4.7% (inactive).

Take `O=C(N/N=C/c1c(Cl)[nH]c2ccccc12)c1sc2ccccc2c1Cl`: in assay [1], the cell count was found to be 73 cells. Besides, the activation in assay [2] is 41.9% (active).

Take `NS(=O)(=O)c1ccc(CCNC(=O)c2ccc([N+](=O)[O-])cc2[N+](=O)[O-])cc1`: the cell count in assay [1] worked out at 46 cells. Further, the activation in assay [2] was -0.2% (inactive).

`CCCCNc1c(-c2ccc(OC)c(Sc3ccc(OC)cc3)c2)nc2ccc(Cl)cn12`: in assay [1], the cell count stood at 52 cells. Moreover, in assay [2], the activation was 3.2% (inactive).

Compound `CN(C(=O)c1cccc(NC(=O)C2CCN(C(=O)OC(C)(C)C)CC2)c1)C1CCC1` returned a cell count in assay [1] of 52 cells. For the same compound, the activation in assay [2] is -0.7% (inactive).

In turn, `Cc1cc(C)cc(N(CC(=O)N2CC=C(c3ccccc3)CC2)S(=O)(=O)c2c(C)noc2C)c1` registered a cell count in assay [1] of 52 cells. Further, the activation in assay [2] was 3.3% (inactive).

For `CC(=O)N1C(C)c2ccccc2C(C)(C)CC12CCCCC2` (configuration not stated), the cell count in assay [1] was determined as 51 cells. Moreover, in assay [2], the activation is 0.8% (inactive).

Compound `COc1cc(OC)cc(C(=O)NNC(=O)CCOc2ccccc2OC)c1` gave a cell count in assay [1] of 73 cells. For the same compound, the activation in assay [2] is -0.7% (inactive).

In turn, `O=C1CCC(CCC(=O)N2CCCC(C(=O)c3ccc(Cl)cc3)C2)=NN1` (configuration not stated) registered a cell count in assay [1] of 70 cells. Moreover, the activation in assay [2] is -0.5% (inactive).

Regarding `Cc1cccc(-n2c(SCC(N)=O)nc3c(c2=O)C2(CCCCC2)Cc2ccccc2-3)c1`, in assay [1], the cell count is 62 cells. The activation in assay [2] was 49.9% (active).

Turning to `OC(CN=c1sc2ccccc2n1CC(O)COc1ccccc1)COc1ccccc1` (configuration not stated), in assay [1], the cell count is 92 cells. Moreover, the activation in assay [2] was 58.9% (active).

In the case of `CC1(C)Cc2ccccc2-c2nc(CN3CCOCC3)[nH]c(=O)c21`, the cell count in assay [1] was found to be 89 cells. Also, the activation in assay [2] is -0.1% (inactive).

In assay [1], `Nc1nc(Nc2ccccc2F)nc(NC2CCCCC2)c1[N+](=O)[O-]` had a cell count of 83 cells. For the same compound, the activation in assay [2] was 43.1% (active).

In assay [1], `COc1ccc(OC)c(S(=O)(=O)NCCC(C)C)c1` returned a cell count of 90 cells. Moreover, in assay [2], the activation was -0.7% (inactive).

The compound `Cc1ccc(C(=O)N/N=C\c2cc(Br)c(Br)o2)cn1` gave a cell count in assay [1] of 42 cells. Further, in assay [2], the activation is 3.4% (inactive).

`CCCNC(=O)COc1coc(CN2CCN(Cc3ccccc3)CC2)cc1=O`: the cell count in assay [1] is 51 cells. Moreover, in assay [2], the activation is 0.5% (inactive).

In assay [1], `CC(C)(C)OC(=O)N1CCC(NC(=O)c2[nH]cnc2C(=O)N[C@@H](Cc2ccccc2)C(=O)OCc2ccccc2)CC1` registered a cell count of 74 cells. Also, the activation in assay [2] is 47.8% (active).

As for `CC(C)Nc1nnc(SCC(=O)/C=C2\N(C)c3ccccc3C2(C)C)s1`, the cell count in assay [1] came out at 54 cells. In assay [2], the activation was 0% (inactive).

Consider `O=C(N[C@@H](Cc1ccccc1)C(=O)OCc1ccccc1)c1nc[nH]c1C(=O)NC1CCNCC1`, for which the cell count in assay [1] is 66 cells. For the same compound, the activation in assay [2] was 4% (inactive).

`Cc1cc(N(C)C)cc(C)[n+]1[O-]` showed a cell count in assay [1] of 38 cells. For the same compound, the activation in assay [2] was 0.3% (inactive).

In assay [1], `CCC1(CC)Cc2ccccc2-c2nc(CCl)[nH]c(=O)c21` returned a cell count of 60 cells. In addition, in assay [2], the activation is 61.8% (active).

In turn, `CN1/C(=C\C=C2\N=C(c3ccc(F)cc3)OC2=O)C(C)(C)c2ccccc21` yielded a cell count in assay [1] of 59 cells. In assay [2], the activation was -1% (inactive).

`COc1ccccc1-n1c(SCC(=O)Nc2cccc(C(=O)O)c2)nnc1-c1ccccc1O` came in with a cell count in assay [1] of 50 cells. For the same compound, in assay [2], the activation is -0.1% (inactive).

Take `O=C(O)c1cccc(NC(=O)c2cc(-c3cccc(Cl)c3)nc3ccccc23)c1`: in assay [1], the cell count came out at 44 cells. Besides, the activation in assay [2] is 1.2% (inactive).

Regarding `[O-][n+]1onc2c1CCc1[nH]c(-c3ccccc3)nc1-2`, in assay [1], the cell count worked out at 66 cells. In assay [2], the activation was -0.8% (inactive).

For the compound `CC(C)C(C)(C#N)NC(=O)CSc1nc2scc(-c3ccccc3)c2c(=O)[nH]1` (configuration not stated), the cell count in assay [1] came to 65 cells. Further, the activation in assay [2] is 6.5% (inactive).

The compound `CCN(CC(=O)Nc1ccc(OC)cc1)C(=O)c1ccc(=O)n(Cc2ccccc2)n1` showed a cell count in assay [1] of 54 cells. The activation in assay [2] is -0.5% (inactive).

On to `CCOc1ccccc1NC(=O)NC1CCCCCCC1`, for which the cell count in assay [1] stood at 52 cells. In addition, the activation in assay [2] was -0.7% (inactive).
